Most compounds without a hit are left out; they make up all but 0.28% or so of the library.
hcGAS lum: human cGAS inhibition. Q8N884. recombinant h-cGAS, ATP depletion, Kinase-Glo luminescence. inhibition, % at 12.5 µM. hit rate 0.081% among 290,000. AID 1259398
Target sequence (Q8N884 whole entry, looked up): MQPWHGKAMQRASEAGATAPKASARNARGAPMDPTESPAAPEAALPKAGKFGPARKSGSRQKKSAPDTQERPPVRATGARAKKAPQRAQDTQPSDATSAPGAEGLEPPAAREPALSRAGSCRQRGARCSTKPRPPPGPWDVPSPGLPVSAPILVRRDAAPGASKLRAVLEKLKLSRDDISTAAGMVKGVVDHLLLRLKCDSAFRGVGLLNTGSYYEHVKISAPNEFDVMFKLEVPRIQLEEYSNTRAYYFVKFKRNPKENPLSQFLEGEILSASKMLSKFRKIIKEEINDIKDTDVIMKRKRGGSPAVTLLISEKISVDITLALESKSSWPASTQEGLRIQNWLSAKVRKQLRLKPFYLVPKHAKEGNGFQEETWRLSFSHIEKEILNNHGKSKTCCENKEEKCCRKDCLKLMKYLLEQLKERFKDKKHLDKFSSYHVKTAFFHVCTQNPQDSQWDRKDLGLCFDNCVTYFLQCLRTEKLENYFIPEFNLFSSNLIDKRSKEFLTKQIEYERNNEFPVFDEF
NPYLR7 ag: mosquito NPYLR7 agonism; HEK293T NPYLR7/Galpha15, GCaMP6s calcium fluorescence; activation, % at 10 µM; hit rate 0.15% among 270,000; AID 1259423; in the data active = activation above about 40%
mcGAS inh: mouse cGAS inhibition by luminescence. Q8C6L5. inhibition, % at 12.5 µM. recombinant cGAS, Kinase-Glo ATP depletion luminescence. AID 1259399. hit rate 0.15% among 160,000
Hits are given with their value; - = inactive; . = no result given; + = active, no number. Rule as the data show it, unless noted: active = inhibition above about 40%; inactive = the rest.

SMILES | hcGAS lum | NPYLR7 ag | mcGAS inh
CSc1ccccc1NC(=O)c1cccc2cccnc12 | - | - | .
Cc1cccc(Cn2cccc2CN(Cc2ccc(Br)cc2)C(C)C(C)C)c1 (stereo unspecified) | - | . | -
COc1ccc2c(c1OC)C(=O)OC2CC(=O)c1ccc([N+](=O)[O-])cc1 (stereo unspecified) | - | - | 58
O=c1oc(/C=C/c2ccco2)nc2ccc(Br)cc12 | - | - | 45
CC(C)NC(=O)CCN(CC1CCCO1)C(=O)c1cc(-c2cccc(Cl)c2)on1 (stereo unspecified) | - | . | -
O[C@@H]1CN(Cc2ccc3c(c2)OCO3)CC[C@H]1c1ccc2c(c1)OCO2 | - | - | .
CC(C)N1CCc2c(sc(NC(=O)c3ccnn3C)c2-c2nc3ccccc3s2)C1 | - | . | -
Cc1ccc(Cl)cc1NC(=O)Cn1c2ccccc2c(=O)c2ccccc21 | - | - | .
COc1ccccc1/C=N\N(CCOC(=O)c1ccccc1OC)C1=NS(=O)(=O)c2ccccc21 | - | - | -
CCN1C(=Cc2cc(C)[n+](C3CCCCC3)c(C)c2)Sc2ccccc21 | - | 266 | .
COc1ccc(C=C2Oc3cc(O)ccc3C2=O)c(OC)c1 | - | - | .
CC1CC(C)CN(C(C)c2nc(N)nc(N(C)C)n2)C1 (stereo unspecified) | - | - | .
COc1ccc(CCNC(=O)c2c(C)noc2-c2cccs2)cn1 | - | - | 68
CNC(=O)c1cnc(/C=C/c2csc(-c3ccsc3)n2)[nH]c1=O | - | 67 | .
O=C(CCl)N1CCN(c2ccc(O)cc2)CC1 | - | - | -
CCOc1ccc(C(=O)Nc2cc(C(C)(C)C)nn2-c2ccc(Br)cc2)cc1 | - | - | -
Cc1ccc(-n2nc(-c3cccs3)cc2C(=O)NCCc2ccc(Cl)cc2Cl)c(C)c1 | - | . | -
N#CC(C#N)=Cc1cn(-c2ccccc2)nc1-c1cc2ccccc2o1 | - | - | .
COCCn1nc(C(=O)N(C)CC2COCCO2)c2c1CCNC2 (stereo unspecified) | - | . | -
COCCNC(=O)N1CCc2nc(N3CCN(C)CC3)sc2C1 | 58.2 | . | -
CC(=O)C1=C(O)C=C2Oc3c(C(C)=O)c(O)c(C)c(O)c3C2(C)C1=O (stereo unspecified) | 77.6 | - | 85.6
N#CC1C(=N)SC(=N)C(C#N)C1c1cccc(Cl)c1 (stereo unspecified) | - | - | -
COc1ccc(C2CCCN2S(=O)(=O)c2cccc(C(C)=O)c2)c(OC)c1 (stereo unspecified) | - | - | -
CC(C)(C)c1csc(CNC(=O)C2CCCC2)n1 | - | - | .
COc1cc2oc(=O)c3c4c(cc5ccc(c1CCN(C)C)c2c53)OCO4 | 43.8 | - | 52.2
SMILES | hcGAS lum | NPYLR7 ag | mcGAS inh
CCOC(=O)Cc1cc(=O)n2[nH]c(-c3ccc(Br)cc3)cc2n1 | - | - | .
Cc1ccc(S(=O)(=O)Nc2cc(Sc3ncn[nH]3)c(O)c3ccccc23)c(C)c1 | - | - | 40
O=C(CCn1ccc(=O)[nH]c1=O)N(Cc1ccsc1)CC1CCCO1 (stereo unspecified) | - | - | .
N#CC(C#N)=Cc1cn[nH]c1-c1cc2ccccc2o1 | - | - | 46
CC(=O)N1CCCN(Cc2cnc(S(=O)(=O)CC3CC3)n2CC2CCCCC2)CC1 | - | - | .
CCOC(=O)N1CCN(c2ccc(/C=C(\C#N)c3nc4ccccc4n3C)o2)CC1 | - | 341.7 | .
CCOCCNC(=O)c1cncn1-c1ccc(-c2cc(C)cc(C)c2)cc1 | - | - | -
N#CC(C#N)=C1C=C2C=C(N3CCCCC3)CCC2CC1 (stereo unspecified) | - | 116.3 | -
Clc1ccc2c(N3CCCNCC3)ccnc2c1 | - | - | -
CCSc1nc(NCC(C)C)c2cnn(CCNC(=O)c3ccc4ccccc4c3)c2n1 | - | - | -
CCOC(=O)C1CCN(C(=O)c2ccc(CSc3nc(CC)cc(N4CCCC4)n3)o2)CC1 | - | - | -
COc1ccc(C(=O)NCCc2cc3c(C)ccc(C)c3[nH]c2=O)cc1OC | - | - | -
CCOC(=O)c1sc(N)c(C(N)=O)c1C | - | - | .
CC(=O)C(Cc1ccccc1)NC(=O)COC(=O)c1cccc2c1C(=O)c1ccccc1C2=O (stereo unspecified) | - | - | .
CC(NC(=O)COc1ccc(F)cc1F)c1ccncc1 (stereo unspecified) | - | - | .
Cc1cccc(CN(CC(O)COc2ccc(Cl)cc2)C2CC2)c1 (stereo unspecified) | - | - | -
C=CCN(CC=C)C(=O)CSc1nnc(-c2cccc(OC)c2)n1-c1ccccc1 | - | . | -
Cc1ccccc1-n1nc(C)c(-c2ccccc2)c1NC(=O)CN(CC(C)C)S(=O)(=O)c1ccc([N+](=O)[O-])cc1 | - | - | -
Cc1cccc(NC(=O)c2ccc(C)c(S(=O)(=O)Nc3cccc(C)c3)c2)c1 | - | - | -
Cc1cnc(NC(=O)/C=C/c2ccccc2C#N)s1 | - | - | -
O=C(O)CN1CCSC1=O | - | - | -
O=C(CCl)N1N=C(c2ccc(Cl)cc2)CC1c1ccco1 (stereo unspecified) | - | - | 52
CCC(CO)[n+]1c(C)cc(C=C2Sc3ccccc3N2Cc2ccccc2)cc1C (stereo unspecified) | - | 150 | .
C=CCO/N=C(/C)c1c(O)c(C)c(-c2ccccc2)n(-c2ccccc2)c1=O | - | - | .
O=C(CCl)Nc1ccc([N+](=O)[O-])cc1Cl | - | - | 59.7
SMILES | hcGAS lum | NPYLR7 ag | mcGAS inh
CC1N(C)c2ccc(C=Cc3cc[n+](C)cc3)cc2C1(C)C (stereo unspecified) | - | 67 | .
COc1ccc(C(=O)COc2ccc(-c3noc(C(C)C)n3)cc2)cc1 | + | - | .
COc1ccccc1Oc1nc2ccccn2c(=O)c1/C=C(\C#N)c1nc2ccccc2s1 | - | 65 | -
Brc1c(Br)c(Br)c2n[nH]nc2c1Br | 41 | - | 84
Clc1cc2c(c(CSc3nnc(-c4ccccc4)o3)c1)OCOC2 | - | - | -
COC(=O)C1CCN(S(=O)(=O)c2cc(Br)ccc2Br)CC1 | - | - | .
Cn1c(C(C#N)=Cc2ccsc2)nc2ccccc21 | - | - | -
O=C(CCl)N1CCCc2cc([N+](=O)[O-])ccc21 | - | - | 96
O=C(Nc1ccccc1N1CCOCC1)c1cc(=O)[nH]c2ccc(S(=O)(=O)N3CCOCC3)cc12 | - | - | -
CCOC(=O)Cc1cc(=O)n2[nH]cc(-c3cccc(Br)c3)c2n1 | 62.5 | - | .
O=C(c1ccc([N+](=O)[O-])cc1)N1CCCc2ccccc21 | - | - | .
COc1ccc(-c2cnn(CCC(N)=O)c2)c(C)c1 | - | 47 | .
CSc1nnc2c(n1)OC(c1ccc(Br)cc1)Nc1ccccc1-2 (stereo unspecified) | - | - | -
COc1ccccc1C=C1Oc2cc(O)ccc2C1=O | - | - | .
O=C(CSc1nnc2ccccn12)Nc1ccc([N+](=O)[O-])cc1Cl | - | - | .
C#CCOCC(O)CN(Cc1ccccc1C)C1CC1 (stereo unspecified) | - | - | -
COCCN(Cc1ccccc1OS(=O)(=O)c1ccc(NC(C)=O)cc1)C(=O)c1cccc(F)c1 | - | - | -
CC(C)(C)/[N+]([O-])=C/c1ccc(S(=O)(=O)O)cc1S(=O)(=O)O | - | - | .
Cc1ccc(C(=O)C=Cc2ccc(N(C)C)cc2)o1 | - | 75 | .
CCOC(=O)C1(CCCc2ccccc2)CCN(C(=O)c2ccc3[nH]ccc3c2)CC1 | - | - | -
O=C(CCCCC1CCSS1)NC(c1ccc(F)cc1)c1ccc(SCc2ccccc2)cc1 (stereo unspecified) | - | - | -
c1ccc(-n2nnnc2Sc2nnnn2C2CCCC2)cc1 | - | - | .
COCc1c(Br)c(C)nc(OCC(=O)N/N=C\c2cc(I)c(O)c(OC)c2)c1C#N | - | - | -

Bioassay records from PubChem.
